This is a sample that favours compounds with a hit; in the whole collection about 4.2% have one here.
TIM10 inh = TIM10 yeast growth inhibition. S. cerevisiae TIM10 strain growth, BacTiter-Glo luminescence, 24 h. inhibition, % at 10 µM. hit rate 1.4% among 330,000;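 active = inhibition of 40% or more at the single tested concentration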;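 also: wild-type TIM10 isogenic control strain grown at permissive 25 °C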
tim23-1 inh = inhibits growth of tim23-1 mutant yeast. S. cerevisiae tim23-1 growth, BacTiter-Glo luminescence, 24 h. inhibition, % at 20 µM. hit rate 1.3% among 330,000. AID 463212;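 active = growth inhibition of the mutant yeast at or above 50%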;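 also: temperature-sensitive mutant grown at 25 °C; plate controls were DMSO-treated mutant yeast for no effect and medium wells lacking yeast for full effect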
tim10-1 inh = growth inhibitors of tim10-1 mutant yeast; AID 463190; hit rate 2.2% among 330,000; inhibition, % at 20 µM; S. cerevisiae tim10-1 ts strain growth, BacTiter-Glo, 24 h;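 active = inhibition of at least 40%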;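 also: mutant grown at 25 °C; 0% = DMSO wells with yeast and 100% = wells holding no yeast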
PfHsp90 yeast 2 = reduces growth (ATP signal) of yeast expressing P. falciparum Hsp90 | AID 504621 | hit rate 0.32% among 310,000 | inhibition, % at 9.4 µM | S. cerevisiae expressing PfHsp90, BacTiter-Glo ATP, 48 h; yeast lacking PDR1 and PDR3 efflux regulators;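 active = every replicate shows inhibition above about 80%, whatever the replicate mean, limit read from the data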;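 also: 0% = DMSO neutral controls and 100% = 20 µM radicicol positive controls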
NALP1 inh = blocks the NALP1 inflammasome reconstituted in yeast. S. cerevisiae NALP1/ASC/caspase-1 growth, X-gal OD620, 72 h. inhibition, % at 10 µM. hit rate 0.61% among 280,000. AID 2071; in the data active = inhibition mostly above about 24%, no sharp cut-off; inactive = mostly below about 32%
NALP3 yeast inh = inhibitors of NALP3 inflammasome in yeast. Yeast reconstituted NLRP3/ASC/caspase-1, beta-gal luminescence, 24 h. hit rate 0.39% among 330,000. inhibition, % at 10 µM;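 active = inhibition of 50% or more; inactive = inhibition below 50%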;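 also: plate controls were induced DMSO wells for no effect and uninduced yeast grown without galactose for full effect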
tim10-1 conf = tim10-1 yeast growth inhibition, confirmed; shares compounds with tim10-1 inh; S. cerevisiae tim10-1 ts strain growth, BacTiter-Glo, 24 h; inhibition, % at 20 µM; hit rate 56% among 7,400;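 active = inhibition of yeast growth at or above a set limit in either of two repeat tests at 20 µM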;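 also: tim10-1 mutant grown at permissive 25 °C to find synthetic lethal compounds; 0% = DMSO yeast wells and 100% = medium wells without yeast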
tim10 confirm = confirmation of TIM10 yeast growth inhibitors. S. cerevisiae tim10 strain growth, BacTiter-Glo luminescence, 24 h. hit rate 63% among 4,600. shares compounds with TIM10 inh. inhibition, % at 10 µM;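 active = inhibition of yeast growth at or above a set limit in either of two replicates at 10 µM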;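 also: this counterscreen used the strain with wild-type TIM10; 0% = yeast with DMSO and 100% = medium wells lacking yeast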
tim23-1 confirm = tim23-1 yeast growth inhibition, confirmed | hit rate 83% among 4,400 | shares compounds with tim23-1 inh | S. cerevisiae tim23-1 growth, BacTiter-Glo luminescence, 24 h | inhibition, % at 20 µM | AID 463218;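 active = inhibition above about 39% in either of two replicate wells at 20 µM, limit read from the data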;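 also: temperature-sensitive tim23-1 mutant grown at 25 °C; 0% = DMSO wells with yeast and 100% = medium wells without yeast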
Active calls of the source: *; / = no result given.

SMILES	TIM10 inh	tim23-1 inh	tim10-1 inh	PfHsp90 yeast 2	NALP1 inh	NALP3 yeast inh	tim10-1 conf	tim10 confirm	tim23-1 confirm
O=C(COC(=O)COc1ccc(Cl)cc1)NCCCc1ccccc1	3	16	2	-8	/	18	/	/	/
O=C(OC1CCCCC1)c1ccc(NC(=O)c2ccco2)cc1	23	54*	44*	17	8	11	30	/	70*
O=C(N/N=C/c1cc(Br)c(Br)o1)c1ccc2c(c1)OCCO2	57*	53*	65*	4	10	34	53*	59*	80*
Cc1ccc(NC(=O)C(C)c2ccc([N+](=O)[O-])cc2)cc1Cl (stereo not given)	59*	51*	58*	-14	35	12	59*	48*	61*
COc1ccc2cc3cc(C(=O)N4CCN(c5ccccn5)CC4)oc3nc2c1	55*	54*	44*	-23	13	22	27	59*	-2
CC(C)(C)C(=O)/C(=C/c1ccc(Cl)cc1)n1cncn1	37	52*	51*	-22	10	25	35*	/	34
Cc1cc(NC(=O)COC(=O)[C@H](Cc2ccccc2)NC(=O)c2ccco2)no1	/	/	/	5	/	/	/	/	/
O=C(NNC(=S)NC(=O)c1ccccc1[N+](=O)[O-])c1ccccc1[N+](=O)[O-]	16	1	5	6	-5	16	/	/	/
CCCN1CCN(C(=O)C(NC(=O)c2ccco2)C(C)C)CC1 (stereo not given)	0	-4	0	6	12	14	/	/	/
N#Cc1cc(-c2ccccc2)[nH]c1-c1nccc2ccccc12	23	51*	42*	-30	4	12	18	/	44*
Oc1ccc(F)cc1-c1cc(-c2ccc3c(c2)OCCO3)n[nH]1	17	-6	3	17	2	24	/	/	/
CCOc1ccc2nc(NC(=O)C3(C)CC3(Br)Br)sc2c1 (stereo not given)	25	74*	50*	-2	/	24	40*	/	38*
O=c1[nH]cccc1-c1nc2ccccc2n1Cc1cccc(F)c1	16	3	0	4	11	17	/	/	/
CC[C@@H]1C/C=C\Cc2ccccc2[C@H](C(=O)C[C@@H](O)CC(C)=O)OC1=O	39	52*	54*	-8	/	-10	53*	/	49*
CN(Cc1ccccc1)C(=O)c1cccc(NC(=O)Cc2ccc(NC(=O)C3CCCN(C(=O)C4CCC4)C3)cc2)c1 (stereo not given)	/	/	/	-9	/	/	/	/	/
COc1cccc2nc3cc(C)c(C)cc3nc12	43*	50*	64*	66	12	21	53*	33*	54*
CN(C)c1nc(Nc2ccc(F)cc2)nc(Oc2ccc(F)cc2)n1	-20	22	0	16	-8	26	/	/	/
CN(Cc1ccc(F)cc1)C(=O)c1cc(COc2ccc(-n3cncn3)cc2)on1	41*	59*	53*	-4	6	13	37*	35*	43*
O=C(CN(Cc1ccccc1)C(=O)CCC(=O)Nc1nccs1)NCc1ccccc1	4	5	-5	3	-20	4	/	/	/
COc1cc2ccccc2cc1C(=O)Nc1ccc(Cc2ccncc2)cc1	33	37	30	11	32	0	/	/	/
O=C(Cn1ccc(C(F)(F)F)n1)N=Nc1c(O)[nH]c2ccccc12	24	11	15	-13	5	8	/	/	/
O=C(COC(=O)/C=C/c1ccc(F)cc1)NCC1CCCO1 (stereo not given)	4	19	7	9	/	-7	/	/	/
Cc1ccc(S(=O)(=O)CCC(=O)Oc2ccc3c(C)cc(=O)oc3c2)cc1	15	17	13	-112	/	6	/	/	/
COc1ccccc1COCC(O)CNCCc1ccc(C(F)(F)F)cc1 (stereo not given)	0	8	19	13	24	23	/	/	/
Nc1nnc(SC2CC(=O)N(c3ccccc3)C2=O)s1 (stereo not given)	30	59*	66*	-7	37*	22	53*	/	58*
SMILES	TIM10 inh	tim23-1 inh	tim10-1 inh	PfHsp90 yeast 2	NALP1 inh	NALP3 yeast inh	tim10-1 conf	tim10 confirm	tim23-1 confirm
O=C(CCCOc1ccccc1)NNC(=O)c1ccncc1	-6	12	-4	/	/	21	/	/	/
O=C1c2ccc([N+](=O)[O-])cc2S(=O)(=O)N1Cc1ccccc1	53*	76*	72*	-21	1	10	69*	43*	86*
O=C(COC(=O)c1ccc(NS(=O)(=O)c2cccs2)cc1)NCc1ccco1	-7	-20	-15	-5	/	10	/	/	/
COc1ccc(C2CC2/C(C)=N/OC(=O)c2ccc(F)cc2)cc1 (stereo not given)	84*	77*	49*	1	-2	25	23	92*	61*
COc1c(O)c(O)c2oc(-c3ccccc3)cc(=O)c2c1OC	40*	59*	50*	30	-13	42	33*	31*	56*
Cc1ccc(C)c(N2CCN(c3ccncc3N)CC2)c1	17	-3	1	18	16	11	/	/	/
CC(=O)/C=C/c1ccccc1Oc1c(F)c(F)nc(F)c1F	26	54*	45*	0	-28	-84	41*	/	40*
CCn1c(/C=C2/C(=O)N(C)c3ccccc32)nc2ccccc2c1=O	37	54*	50*	/	8	24	32*	/	58*
COc1ccc(-c2nc(C#N)c(N3CCc4ccccc4C3)o2)cc1OC	13	31	21	/	9	19	/	/	/
CC(C)c1cc(C(=O)NNC(=S)NCc2ccco2)c(O)c(C(C)C)c1	57*	54*	55*	-21	-2	8	57*	7	66*
O=C1c2ccccc2-c2onc3ccc(Oc4ccccc4)c1c23	57*	77*	76*	-170	-4	41	59*	68*	85*
N/C(=N\OC(=O)C1CCCCC1)c1ccc(Br)cc1	45*	68*	61*	4	24	8	55*	66*	75*
Cc1nn(-c2ccccc2)c(C)c1C(=O)OCC(=O)NC12CC3CC(CC(C3)C1)C2	54*	62*	43*	-3	4	-4	49*	34*	54*
O=C(Nc1ccc2c(c1)Cc1ccccc1-2)c1cccnc1	14	31	-22	19	6	49	/	/	/

Source: PubChem BioAssay (several laboratories)
